# Compounds without any hit were thinned out: in the full panel of roughly 83,000, 20% have a hit.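 Activity criterion: percent growth below 10, measured after cells in 96-well plates were exposed to a single compound concentration for 48 hours.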 A number with no mark means an inactive call. The source made the active and inactive calls.
# Key:
# Experiment in all cases: NCI-60 one-dose screen, 48 h (100 = growth as untreated, 0 = no growth, -100 = all killed)
# Details in all cases: 10 µM
# SR leukemia = system: SR leukemia
# RPMI-8226 leukemia = system: RPMI-8226 leukemia
# OVCAR-8 ovarian = system: OVCAR-8 ovarian
# OVCAR-5 ovarian = system: OVCAR-5 ovarian
# OVCAR-4 ovarian = system: OVCAR-4 ovarian
# SK-OV-3 ovarian = system: SK-OV-3 ovarian
# HS 578T breast = system: HS 578T breast
# NCI/ADR-RES ovarian = system: NCI/ADR-RES ovarian
# IGROV1 ovarian = system: IGROV1 ovarian
# OVCAR-3 ovarian = system: OVCAR-3 ovarian
Structure (SMILES),growth (SR leukemia),growth (RPMI-8226 leukemia),growth (OVCAR-8 ovarian),growth (OVCAR-5 ovarian),growth (OVCAR-4 ovarian),growth (SK-OV-3 ovarian),growth (HS 578T breast),growth (NCI/ADR-RES ovarian),growth (IGROV1 ovarian) [%],growth (OVCAR-3 ovarian)
C=CCNCCN1C(=O)c2ccc3c4c(ccc(c24)C1=O)C(=O)N(CCNCC=C)C3=O,-8.69% (active),13.5%,-24% (active),-52% (active),-97.5% (active),-38.6% (active),1.35% (active),-12.9% (active),,
COc1cc2c(cc1NC(=O)C(F)(F)F)-c1ccc(NC(=O)C(F)(F)F)cc1C2,107%,103%,96.8%,99%,,54.7%,77.8%,93.3%,103,108%
CCN(CC)CCCC(C)N=C(C1=C(C(=NC(C)CCCN(CC)CC)c2cccc(OC)c2)C(=O)NC1=O)c1cccc(OC)c1 (stereo not given),2.6% (active),-30.6% (active),-11.3% (active),-3.07% (active),-23.5% (active),9.81% (active),16.4%,4.23% (active),,-17.7% (active)
COc1cc(N)c2ncccc2c1SC,90.4%,100%,98.4%,101%,105%,108%,92.5%,99.1%,,105%
